FEN1 inh: blocks human flap endonuclease 1; Recombinant FEN1 flap cleavage, fluorescence, 15 min; Potency, µM (top dose mostly 114 µM), for inactives: top-dose activity change, negative = inhibition, usual class: inhibitors; 390,000 compounds, 0.35% hits; AID 588795; further: on the % scale 0 is the no-effect control and ±100 the full control effect; nearly all actives have a fitted effect of over 65% in size
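Compounds are tested as a concentration series against 10 nM FEN1; after a 15 min room-temperature preincubation, 50 nM substrate starts cleavage, with plate reads at 0 and 15 min. Normalized responses are fitted by a Hill equation.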
WRN helicase inh: WRN helicase (human) inhibition | WRN helicase unwinding, fluorescent forked duplex, kinetic | 360,000 compounds, 0.46% hits | Potency, µM (top dose mostly 114 µM), for the others: at the highest dose activity change, negative = inhibition, actives largely listed as inhibitors; further: on the % scale 0 is the no-effect control and ±100 the full control effect; nearly all actives have a fitted effect of over 55% in size
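Enzyme (20 nM final) and test compound sit together 15 min at room temperature before substrate addition. Substrate is a single-forked duplex oligonucleotide (100 nM) labelled with fluorophore and quencher, with 2 mM ATP; helicase unwinding raises red fluorescence, read kinetically.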
Pol iota inh: blocks human DNA polymerase iota activity; Q9UNA4; Pol iota fluorescent replication assay, 10 min; Potency, µM (highest dose often 115 µM), for the others: top-dose activity, negative = inhibition, actives largely listed as inhibitors; 390,000 compounds, 1% hits; AID 588590
Target sequence (Q9UNA4 whole entry, looked up): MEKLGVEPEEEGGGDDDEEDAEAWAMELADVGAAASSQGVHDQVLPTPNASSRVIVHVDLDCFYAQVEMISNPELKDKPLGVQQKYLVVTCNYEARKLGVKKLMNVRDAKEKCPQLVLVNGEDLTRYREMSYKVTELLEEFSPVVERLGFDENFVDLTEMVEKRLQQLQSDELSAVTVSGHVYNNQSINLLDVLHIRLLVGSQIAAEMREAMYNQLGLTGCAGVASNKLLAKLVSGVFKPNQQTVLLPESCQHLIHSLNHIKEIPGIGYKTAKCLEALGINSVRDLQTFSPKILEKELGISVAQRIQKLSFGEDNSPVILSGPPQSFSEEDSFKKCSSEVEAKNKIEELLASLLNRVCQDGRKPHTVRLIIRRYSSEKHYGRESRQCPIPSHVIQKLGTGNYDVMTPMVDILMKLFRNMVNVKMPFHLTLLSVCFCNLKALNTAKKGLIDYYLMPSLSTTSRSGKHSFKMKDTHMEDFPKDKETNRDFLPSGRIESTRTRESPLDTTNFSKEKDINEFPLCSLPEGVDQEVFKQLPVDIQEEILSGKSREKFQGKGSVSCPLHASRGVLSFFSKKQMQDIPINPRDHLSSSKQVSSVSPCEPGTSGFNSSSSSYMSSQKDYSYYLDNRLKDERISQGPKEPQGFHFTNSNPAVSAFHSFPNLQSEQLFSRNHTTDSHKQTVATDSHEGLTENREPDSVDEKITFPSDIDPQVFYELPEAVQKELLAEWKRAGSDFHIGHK
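Pol iota at 10 nM preincubated 15 min with compounds at room temperature; reaction started with fluorescent substrate, 50 nM final. Fluorescence read kinetically at 0 and 10 min; buffer-only wells as negative control.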
POLB inh: inhibitors of human DNA polymerase beta; 340,000 compounds, 1.3% hits; P06746; Pol beta primer extension/strand displacement, fluorescence kinetic; Potency, µM (doses to about 114 µM), inactives show at the highest dose activity change, negative = inhibition, actives largely listed as inhibitors; further: on the % scale 0 is the no-effect control and ±100 the full control effect
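Curves were derived by four-parameter Hill fits of normalized qHTS data. The kinetic fluorescent primer-extension read was taken at 0 and 10 min after 50 nM substrate, following a 15 min room-temperature preincubation of 10 nM enzyme with compounds.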
Pol kappa inh: DNA polymerase kappa (human) inhibition | Potency, µM (highest dose often 107 µM), without a hit: at the highest dose activity, negative = inhibition, most hits filed as inhibitors | purified Pol kappa, fluorescent DNA synthesis assay, 10 min | 400,000 compounds, 0.53% hits; further: on the % scale 0 is the no-effect control and ±100 the full control effect
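Readout: fluorescence, taken kinetically at 0 and 10 min. Conditions: 10 nM Pol kappa, 15 min RT compound preincubation, 50 nM substrate final. Controls: enzyme-free buffer wells.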
Pol eta inh: DNA polymerase eta (human) inhibition | Q9Y253 | recombinant Pol eta, fluorescent DNA replication assay | Potency, µM (highest dose often 114 µM), for the others: at the highest dose activity change, negative = inhibition, usual class: inhibitors | 390,000 compounds, 1.2% hits; further: on the % scale 0 is the no-effect control and ±100 the full control effect
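Pol eta (10 nM) was preincubated with compounds for 15 min at room temperature, after which fluorescent replication substrate (50 nM final) was added to start the reaction. Fluorescence was read kinetically at 0 and 10 min.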
Starred values were filed as active, the others as inactive; i = inactive; ? = inconclusive; · = no result given; [ ] = another dose, or the depositor's remark. Rows were chosen to be rich in hits. Some 2.4% of all compounds tested hit in one or more screens of this group. The call rests on the fitted dose curve; in most records, active means well fitted curve in the direction sought with a large enough effect; inconclusive means small, poorly fitted or top-dose-only effect, or another doubt; inactive means no such curve, though single readings can be large; an effect the other way counts as inactive or inconclusive. Potency means the concentration at half of the fitted maximal effect.

SMILES	FEN1 inh	WRN helicase inh	Pol iota inh	POLB inh	Pol kappa inh	Pol eta inh
Cc1ccccc1S(=O)(=O)N1C(c2ccc(Cl)c(Cl)c2)CC=C(C(=O)O)C1c1cccc(Br)c1 (centres undefined)	·	-28%	·	·	·	·
COc1cc(/C=N/NS(=O)(=O)c2ccc(C)cc2)ccc1OCc1ccc(C(=O)O)cc1	3%	9%	-11%	41%	3%	-16%
O=C1C(Nc2ccc(O)cc2)=C/C(=N/S(=O)(=O)c2cccs2)c2ccccc21	?	-16%	6.3µM*	0%	-11%	?
CCN1C(=O)/C(=C/C=C2\N(CC)c3cc(S(=O)(=O)N(C)C)ccc3N2c2ccccc2)SC1=S	-19%	?	?	3.5µM*	?	i
COc1ccc(CCNC(=O)COc2ccc([N+](=O)[O-])cc2)cc1	-1%	13%[57.1 µM]	60%	107%	-16%	-20%
O=C(NCc1ccco1)c1cc(-c2ccco2)on1	-5%	-6%[57.1 µM]	89µM*	17%	-15%	3%
COc1ccccc1N1CCN(C(=O)c2ccc(C(C)(C)C)cc2)CC1	6%	50µM*	?	?	-11%	-26%
Cc1c(Cl)cnc(NC(=O)COC(=O)C(NC(=O)c2ccco2)C(C)C)c1Cl (centres undefined)	14%	-29%	?	45µM*	-4%	89µM*
C=CCNc1ncnc2c1ncn2[C@H]1CN(Cc2ccc3c(c2)OCO3)C[C@@H](CO)O1	·	1%	·	·	·	·
NC(CSC(c1ccccc1)(c1ccccc1)c1cccc2ccccc12)C(=O)O (centres undefined)	-20%	?	?	·	?	20µM*
CCn1c(CSc2nnc3ccccn23)nc2cc(C(=O)O)ccc21	50µM*	37%[57.1 µM]	-20%	?	-9%	?
CC(=O)c1cccc(S(=O)(=O)N2CCC(C(=O)OC3CCOC3=O)CC2)c1 (centres undefined)	17%	-19%	?	·	-23%	45µM*
CC(C)(C)c1nnc(N/N=C/c2cc(Br)ccc2O)n(N)c1=O	-12%	-13%	10%	-14%	-9%	-16%
Cc1cnc(C(=O)OCC(=O)c2ccccc2)cn1	-8%	4%	4%	·	9%	12%
O=C(N/N=C/c1ccncc1)c1cc(-c2ccc(Br)s2)[nH]n1	-22%	2%[11.6 µM]	?	22µM*	-21%	79µM*
COc1ccc(NC(=O)C2CC(=O)N/C(=N/N=C/c3ccco3)S2)cc1 (centres undefined)	13%	-2%	11%	-8%	-6%	8%
CC1(C)CCC2=C(O1)c1ccccc1C(=O)C2=O	?	·	7.9µM*	0%[57.1 µM]	-2%[60.1 µM]	22µM*
N#Cc1c(SCC(=O)Nc2ccc(Cl)cc2Cl)sc2c(O)cc(=O)[nH]c12	-3%	-3%[11.6 µM]	32µM*	10%	-41%	25µM*
CCn1c2ccccc2c2cc(NC(=O)COc3ccccc3OC)ccc21	-11%	?	1%	13%	-7%	2%
Cc1ccc(-n2ccc(=O)c(C(=O)Nc3ccc(S(=O)(=O)Nc4nccc(C)n4)cc3)n2)cc1	-16%	-14%	?	-14%	-14%	40µM*
O=C(OC1Cc2c(O)cc(O)cc2OC1c1cc(O)c(O)c(O)c1-c1c(C2Oc3cc(O)cc(O)c3CC2O)cc(O)c(O)c1O)c1cc(O)c(O)c(O)c1 (centres undefined)	·	·	·	·	0.79µM*	·
CCC(=O)Nc1ccc(C(=O)CSc2nnc(-c3ccccc3F)n2C2CC2)cc1	5%	-6%	?	28µM*	-32%	?
Nc1nc(N)nc(-c2cccc(Cl)c2Cl)n1	-10%	-3%	16%	·	-20%	2%
COc1cc(C(=O)NCCOc2ccc(F)cc2)c(Br)c(OC)c1OC	-2%	2%	-19%	5%	-10%	-19%
CC(Sc1nnc(-c2cccs2)n1-c1ccccc1)C(=O)NCc1ccco1 (centres undefined)	-2%	-4%[57.1 µM]	8%	20%	-7%	?
SMILES	FEN1 inh	WRN helicase inh	Pol iota inh	POLB inh	Pol kappa inh	Pol eta inh
COc1cccc(NC(=O)CSc2nc3c(c(-c4ccco4)c2C#N)CCCC3)c1	-5%	0%	-13%[58.9 µM]	-28%	-15%	-10%
O=C(CSc1nc(C2CC2)nc2ccccc12)Nc1ccccc1	-13%	-4%	8%	6%	-6%	5%
O=c1c(O)c(-c2cc(O)c(O)c(O)c2)oc2cc(O)ccc12	·	·	·	·	0.24µM*	·
COc1ccccc1N1CCN(C(=O)N2CCOCC2)CC1	-7%	4%	89µM*	-22%	-9%	0%
Cc1ccc(OCC(=O)O)c(O)c1	3%	4%	3%	·	0%	-5%
CC(NC(=O)c1ccccc1NC(=O)CSc1nnnn1C)c1ccccc1 (centres undefined)	8%	3%	13%	-8%	-11%	-21%
Cc1cc(C)c(S(=O)(=O)/N=C2/C=C(SCC(=O)O)C(=O)c3ccccc32)cc1C	10µM*	18µM*	6.3µM*	?	-14%	20µM*
Cc1[nH]n(-c2ccccc2)c(=O)c1C=Nc1cnc2ccccc2c1	17%	-12%	?	?	-2%	?
CC(=O)c1cnc(N(C)C)s1	15%	9%	-3%	-1%	-1%	-7%
O=C(Nc1ccccc1C(=O)O)c1cccc(NC(=O)c2ccccc2Br)c1	-3%	-24%	10%	22%	-3%	-2%
CCN(CC)c1ccc(N=Cc2ccc([N+](=O)[O-])o2)cc1	-24%	?	16µM*	?	?	?
O=C(Nc1ccc2c(c1)OCO2)c1cccc2c1C(=O)N(Cc1cccnc1)C2	-32%	-28%	?	40µM*	-12%	?
Cc1cccc(Cn2ccn(Cc3ccc(Cl)cc3)c(=O)c2=O)c1	22%	·	7%	25µM*	-2%	20%
COc1ccc(CC(=O)N2CCCc3ccccc32)cc1OC	4%	5%	89µM*	-17%	-13%	-5%
O=c1c2ccccc2sn1-c1ccc(Cl)c(S(=O)(=O)N2CCOCC2)c1	?	·	79µM*	·	-14%	·
CCN1CC2([N+](=O)[O-])CC=C(OC)C([N+](=O)[O-])(C1)C2 (centres undefined)	-2%	-9%	174%	3%	-14%	-3%
N=C1/C(=C\c2ccc(-c3cccc(Cl)c3)o2)C(=O)N=C2SC=C(c3ccccc3)N12	-2%	?	?	10µM*	?	79µM*
COc1ccc(-c2cc(=O)c3c(O)c(OC)c(O[C@@H]4OC(COC5OC(C)C(O)C(O)[C@@H]5O)C(O)C(O)C4O)cc3o2)cc1 (some centres undefined)	·	·	·	·	-10%[60.1 µM]	·
